Activity change, negative = cytotoxicity, Potency and activity change, negative = inhibition data for 15 compounds are collected here from PubChem BioAssay (NCATS).

Each structure is given as a SMILES string. “And” between values parts separate entries of the source, which are not always exact repeats. Equal values may be shown once. Inconclusive results are not listed. A number with no mark means an inactive call. The source made the active and inactive calls. Calls follow the shape of the dose curve; as a rule, active = well fitted curve in the direction sought with a large enough effect; inconclusive = small, poorly fitted or top-dose-only effect, or another doubt; inactive = no such curve, though single readings can be large; an effect the other way counts as inactive or inconclusive.

For experiment [1], the system named is CAOV3. The experiment in a line: Primary qHTS to identify gynecologic anti-cancer compounds using libraries of approved drugs and bioactive compounds (AID 1345084). Also: nearly all actives have a fitted effect of over 55% in size. Also: potency is read from the fitted curve at half-maximal effect. The following applies: Gynecologic cancer cell panel viability, ATPlite luminescence, 48 h; series mostly up to 57.5 µM. The gist of the method: (§1)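 Luminescence from the ATPlite ATP-monitoring reagent indicates viable cell number; lower signal means cytotoxicity. Cells received compound 16 h after seeding and were exposed for 48 h across five concentrations.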
Background: qHTS replaces the single test concentration by a dilution series.

The subject of experiment [2] is CASKI. Described as above. Particulars: Gynecologic cancer cell panel viability, ATPlite luminescence, 48 h; series mostly up to 57.5 µM. The gist of the method: as §1
Background: ATP-based viability assays read luminescence as a measure of living cells.

Experiment [3] has as its system Es-2. The experiment is described as above. Particulars: Gynecologic cancer cell panel viability, ATPlite luminescence, 48 h; series mostly up to 57.5 µM. The gist of the method: as §1
In experiment [4] the test system is HeLa. The experiment is described as above. The following applies: Gynecologic cancer cell panel viability, ATPlite luminescence, 48 h; series mostly up to 57.5 µM. The method, boiled down:
as §1

Experiment [5] has as its system Hek293T. The description is as above. The following applies: Gynecologic cancer cell panel viability, ATPlite luminescence, 48 h, control line for the selectivity index; series mostly up to 57.5 µM. The gist of the method:
as §1

Experiment [6] relates to JEG-3. The description is as above. Particulars: Gynecologic cancer cell panel viability, ATPlite luminescence, 48 h; series mostly up to 57.5 µM. The method, boiled down: as §1
The subject of experiment [7] is OV90. The experiment is described as above. Particulars: Gynecologic cancer cell panel viability, ATPlite luminescence, 48 h; series mostly up to 57.5 µM. The method, boiled down: as §1
For experiment [8], the system named is PA-1. Described as above. Particulars: Gynecologic cancer cell panel viability, ATPlite luminescence, 48 h; series mostly up to 57.5 µM. The method, boiled down:
as §1

Experiment [9] concerns SKOV3. The description is as above. Particulars: Gynecologic cancer cell panel viability, ATPlite luminescence, 48 h; series mostly up to 57.5 µM. The method, boiled down:
as §1

The test system of experiment [10] is Tov-21-G. The experiment is described as above. Particulars: Gynecologic cancer cell panel viability, ATPlite luminescence, 48 h; series mostly up to 57.5 µM. The method, boiled down:
as §1

Experiment [11] relates to Tov112D. The description is as above. Particulars: Gynecologic cancer cell panel viability, ATPlite luminescence, 48 h; series mostly up to 57.5 µM. The gist of the method:
as §1

The nature of experiment [12]: qHTS assay to identify inhibitors of the type 1 interferon - major histocompatibility complex class I in skeletal muscle: Counter screen cell viability and HiBit confirmation (AID 1347412). Also: nearly all actives have a fitted effect of over 60% in size. Particulars: iHSKM muscle cells + IFN-b, HiBiT or CellTiter-Glo, 24 h; Viability; at 45.9 µM (top of the series). The gist of the method: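 Myoblasts (C25cl48, HLA-B HiBiT) seeded in medium without dexamethasone, IFN-b 4 ng/ml added except unstimulated columns; 1 hr later compounds pinned (12-pt 1:3, top 46 uM final). Incubated 24 hrs, lysed 10 min, luminescence measured.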
% is scaled to controls: 0 for no effect and ±100 for the full control effect.

Take `C/C=C(\C)C(=O)O[C@H]1[C@H](O)[C@]2(COC(C)=O)[C@H](O)C[C@]3(C)C(=CCC4[C@@]5(C)CC[C@H](O[C@@H]6O[C@H](C(=O)O)[C@@H](O[C@@H]7O[C@H](CO)[C@@H](O)[C@H](O)[C@H]7O)[C@H](O)[C@H]6O[C@@H]6O[C@H](CO)[C@@H](O)[C@H](O)[C@H]6O)[C@](C)(CO)C5CC[C@]43C)[C@@H]2CC1(C)C` (some centres undefined): the activity change, negative = cytotoxicity in [1] is -14.1% [at 11.6 µM]; in experiment [2], 1.43% [at 11.6 µM]; in [3], 5.46% [at 11.6 µM]; in experiment [4], 15.8% [at 11.6 µM]; in experiment [5], 5.9% [at 11.6 µM]; in experiment [6], -4.88% [at 11.6 µM]. In addition, the activity change, negative = cytotoxicity in experiment [7] was -1.43% [at 11.6 µM]; in experiment [8], 25.1% [at 11.6 µM]; in experiment [9], 20.3% [at 11.6 µM]; in [10], 0.503% [at 11.6 µM]; in experiment [11], 7.17% [at 11.6 µM].

Turning to `NS(=O)(=O)OC[C@@H]1C[C@@H](n2ccc3c(N[C@H]4CCc5ccccc54)ncnc32)C[C@@H]1O`, the Potency in experiment [1] was 631 nM (active); in experiment [3] it was 3160 nM (active); in [5] it was 2510 nM (active); in experiment [8], 708 nM (active) and 1 µM (active); in [9] it was 10000 nM (active); in [10], 501 nM (active) and 398 nM (active). Moreover, the Potency entry in [2], in experiment [4], in experiment [6] and in experiment [7] was “inactive” throughout. Also, in experiment [12], the activity change, negative = inhibition is -12.3%.

`C=C1CC23CC1(O)CCC2C1=CC2OC(=O)C(C)(C2O)C1C3C(=O)O` (centres undefined): the Potency entry in experiment [1], in [2], in experiment [3], in experiment [4], in experiment [5] and in experiment [6] was “inactive” throughout. Besides, the Potency result in experiment [7], in experiment [8], in experiment [9], in experiment [10] and in experiment [11] was “inactive” each time.

Turning to `C=C1C(=O)OC2/C=C(\C)CC/C=C(\C(=O)O)CC/C=C(\C)CCC12` (centres undefined), the Potency result in experiment [1], in experiment [2], in [3], in experiment [4], in experiment [5] and in experiment [6] was “inactive” in each case. The Potency entry in experiment [7], in experiment [8], in experiment [9], in experiment [10] and in [11] was “inactive” each time.

`COC(=O)C1=COC(OC2OC(CO)C(O)C(O)C2O)C2C1CC(OC(=O)C(O)CC(=O)O)C2C` (centres undefined): the Potency entry in [1], in experiment [2], in experiment [3], in experiment [4], in experiment [5] and in experiment [6] was “inactive” each time. Besides, the Potency result in experiment [7], in experiment [8], in experiment [10] and in [11] was “inactive” throughout.

For the compound `CC(C(=O)O)C1CCC2(C)C3C(=O)C=C4C(CCC(=O)C4(C)C)C3(C)CCC12C` (centres undefined), the Potency result in experiment [1], in experiment [2], in experiment [3], in experiment [4], in [5] and in experiment [6] was “inactive” each time. Moreover, the Potency entry in experiment [7], in [8], in [10] and in [11] was “inactive” in each case.

In the case of `C=C1CCC2C(C)(C)CC(=O)CC2(C)C1CCC(C)CCOC(C)=O` (centres undefined), the Potency entry in [1], in experiment [2], in experiment [3], in [4], in [5] and in experiment [6] was “inactive” in each case. Further, the Potency result in [7], in experiment [8], in experiment [10] and in [11] was “inactive” each time.

Turning to `CC1(C)CCCC2(C)C3=C(C(=O)OC3O)C(O)CC12` (centres undefined), the Potency entry in [1], in experiment [2], in experiment [3], in experiment [4], in experiment [5] and in [6] was “inactive” in each case. Moreover, the Potency result in experiment [7], in experiment [8], in experiment [10] and in experiment [11] was “inactive” in each case.

For `CCOC(=O)N1CCC(NCCNC(=O)c2ccccc2C)CC1`, the Potency result in [1], in experiment [2], in experiment [3], in experiment [4], in [5] and in experiment [6] was “inactive” in each case. For the same compound, the Potency result in experiment [7], in [8], in [10] and in [11] was “inactive” each time.

Take `Nc1nc(CC(=O)Nc2ccc(CCNCC(O)c3ccccc3)cc2)cs1` (centres undefined): the Potency result in [1], in experiment [2], in experiment [3], in experiment [4], in experiment [5] and in [6] was “inactive” in each case. The Potency entry in [7], in experiment [8], in [10] and in experiment [11] was “inactive” each time.

With `CC1(C)CCCC2(C)C(CO)C3CCC2C31` (centres undefined), the Potency entry in experiment [1], in [2], in [3], in experiment [4], in [5] and in experiment [6] was “inactive” each time. For the same compound, the Potency entry in [7], in experiment [8], in experiment [10] and in experiment [11] was “inactive” each time.

As to `C=CC(C)(C)O[C@@H]1O[C@H](CO[C@@H]2OC[C@](O)(CO)[C@H]2O)[C@@H](O)[C@H](O)[C@H]1O`, the Potency entry in experiment [1], in [2], in experiment [3], in [4], in experiment [5] and in [6] was “inactive” each time. Moreover, the Potency entry in experiment [7], in experiment [8], in [10] and in [11] was “inactive” throughout.

Take `COc1ccc(C(=O)O[C@H]2CC(C)=CC[C@@]3(C)[C@@H](OC(C)=O)C[C@@](O)(C(C)C)[C@H]23)cc1`: the Potency result in experiment [1], in [2], in experiment [3], in experiment [4], in [5] and in experiment [6] was “inactive” in each case. Besides, the Potency result in experiment [7], in [8], in experiment [10] and in experiment [11] was “inactive” in each case.

On to `O=C(/C=C/c1c(C(=O)O)[nH]c2cc(Cl)cc(Cl)c12)Nc1ccccc1`, for which the Potency entry in [1], in experiment [2], in experiment [3], in [4], in experiment [5] and in experiment [6] was “inactive” in each case. Also, the Potency result in [7], in experiment [8], in experiment [10] and in experiment [11] was “inactive” throughout.

In the case of `CCN[C@@H]1C[C@H](N)[C@@H](O[C@H]2OC(CN)=CC[C@H]2N)[C@H](O)[C@H]1O[C@H]1OC[C@](C)(O)[C@H](NC)[C@H]1O`, the Potency entry in experiment [1], in [2], in experiment [3], in experiment [4], in [5] and in experiment [6] was “inactive” throughout. Besides, the Potency result in experiment [7], in experiment [8], in [10] and in experiment [11] was “inactive” throughout.
